# Screening data as filed in PubChem.
# Shown are actives, neighbours in structure and some others; about 0.9% of the full set was active somewhere.
# SRC1 TRFRET art: TR-FRET detection interference compounds, primary screen, artefact control for PPARgamma SRC-1 recruitment agonists, biochemical, TR-FRET emission ratio | 0.34% of 99,000 active | TR-FRET detection artefact counter-screen; hits give high values | TR-FRET ratio at 8 µM | AID 1051, 2008; in the data active = TR-FRET ratio above about 2300
# PPARg SRC-2 ag: agonists of PPARg-SRC-2 recruitment, primary screen, biochemical, HTS; Peroxisome proliferator-activated receptor gamma (Homo sapiens), P37231; 0.34% of 200,000 active; AID 1032, 2008; activation, % at 8 µM; PPARgamma LBD-SRC-2 recruitment; in the data active = activation above about 22%;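 also: 0% = vehicle and 100% = reference agonist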
# Target sequence (P37231 whole entry, looked up, the tested form may be a part): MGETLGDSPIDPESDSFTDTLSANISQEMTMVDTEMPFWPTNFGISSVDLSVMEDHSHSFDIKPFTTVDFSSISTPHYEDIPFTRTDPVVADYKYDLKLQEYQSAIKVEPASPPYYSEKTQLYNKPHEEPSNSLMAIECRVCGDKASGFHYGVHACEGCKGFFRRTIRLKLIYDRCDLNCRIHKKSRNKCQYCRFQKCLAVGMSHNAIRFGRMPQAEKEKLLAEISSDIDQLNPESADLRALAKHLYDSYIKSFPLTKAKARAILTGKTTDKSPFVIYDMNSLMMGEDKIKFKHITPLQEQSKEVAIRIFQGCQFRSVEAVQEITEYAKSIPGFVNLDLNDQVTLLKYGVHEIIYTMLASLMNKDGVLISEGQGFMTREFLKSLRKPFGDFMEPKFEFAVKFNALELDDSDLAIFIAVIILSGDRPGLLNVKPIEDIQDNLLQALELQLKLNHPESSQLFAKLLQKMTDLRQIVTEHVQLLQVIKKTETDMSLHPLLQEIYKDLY
# PPARg SRC3 recr: PPARgamma agonists recruiting SRC-3 coactivator, primary screen, biochemical | Peroxisome proliferator-activated receptor gamma (Homo sapiens), P37231 | biochemical PPARgamma/SRC-3 coactivator recruitment assay | 0.26% of 200,000 active | activation, % at 8 µM; in the data active = activation above about 23%;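 also: 0% = DMSO and 100% = reference agonist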
# SRC2 TRFRET art: TR-FRET signal artefacts, primary screen, artefact control for PPARgamma SRC-2 agonist project, biochemical. TR-FRET artefact counter-screen; hits give high values. TR-FRET ratio at 8 µM. 0.4% of 200,000 active. AID 1049, 2008
# SRC3 TRFRET art: TR-FRET detection interference compounds, artefact control for PPARgamma SRC-3 recruitment agonists, biochemical, TR-FRET ratio. AID 1048, 2008. TR-FRET artefact counter-screen, PPARgamma/SRC-3 format; hits give high values. 0.39% of 99,000 active. TR-FRET ratio at 8 µM
# PPARg SRC-1 ag: PPARgamma agonists recruiting SRC-1 coactivator, primary screen, biochemical; Peroxisome proliferator-activated receptor gamma (Homo sapiens), P37231; PPARgamma-SRC-1 coactivator recruitment biochemical assay; AID 631, 2007; activation, % at 8 µM; 0.41% of 200,000 active; in the data active = activation above about 19%;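 also: 0% = DMSO and 100% = reference agonist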
# * hit, by the source's call; . = no result shown. Rule as the data show it, unless noted: active = TR-FRET ratio above about 2000; inactive = the rest.
SMILES,SRC1 TRFRET art,PPARg SRC-2 ag,PPARg SRC3 recr,SRC2 TRFRET art,SRC3 TRFRET art,PPARg SRC-1 ag
C=COC(=O)CSc1nc(-c2cccs2)ccc1C#N,.,19,9,2052*,.,17
O=C(CC(=O)c1ccccc1)Nc1cccnc1Cl,1530,-10,-4,1647,1729,-8
Nc1nc(-c2ccc(Cl)cc2)nnc1-c1ccc(Br)cc1,1858,-2,11,1760,3281*,1
COc1ccc(/C(C)=N/N=C2/NC(=O)CC(C(=O)O)S2)cc1 (stereo not drawn),1477,-3,-1,1565,1614,-8
O=Cc1cccn1-c1nccc(-c2ccco2)n1,1887,8,0,1722,1459,19
COc1ccc(Br)cc1/C=C\C(=O)NCc1cccnc1,2065,0,6,1568,1679,9
COc1ccc(C2=NN(C(=O)CSc3cn(C)c4ccccc34)C(c3ccc(OC)cc3)C2)cc1 (stereo not drawn),.,5,9,9469*,.,0
CNC(=O)C(=O)NCCCN1CCOCC1,1862,10,4,1518,1748,4
Cc1ccc(-c2noc(CSc3nnnn3C3CCCCC3)n2)cc1,.,-2,1,1642,.,-1
COC(=O)c1c(NC(NC(=O)c2ccccc2)(C(F)(F)F)C(F)(F)F)sc2c1CCN(C)C2,2058,8,0,1983*,1622,10
O=C(COC(=O)c1cc(-c2cccs2)nn1-c1ccccc1)Nc1ccc(F)c([N+](=O)[O-])c1,1653,2,-4,1540,1449,-4
O=C(c1ccccc1)c1cnc(-c2ccc(Cl)cc2)s1,.,-6,-1,1816,.,29*
CCOC(=O)C1CCN(C(=O)CSc2ccccc2Cl)CC1,1902,3,3,1445,1667,21*
Cc1ccccc1C1C(C#N)=C2N=C(N)c3c(sc4c3CCCCC4)N2C2=C1C(=O)CCC2 (stereo not drawn),.,3,5,1519,.,3
O=C(Nc1nc(-c2ccc(S(=O)(=O)N3CCCCCC3)cc2)cs1)c1cccs1,.,6,1,2280*,.,22*
Cc1cc2nc(-c3ccc(SCC(=O)Nc4ccc(S(=O)(=O)NC5CC5)cc4)nc3)[nH]c2cc1C,2422*,10,3,2456*,3182*,13
CCOC(=O)c1cccc(NC(=S)NCc2ccc(C)cc2)c1,1725,7,-1,1416,1561,11
O=C(Nc1ccc2oc(-c3ccncc3)nc2c1)c1c(F)c(F)c(F)c(F)c1F,.,-2,9,1536,.,48*
CC(NCC(O)COCCC12CC3CC(CC(C3)C1)C2)c1ccccc1 (stereo not drawn),2013,7,-1,1501,1682,-12
O=C(CSc1nc2cc(Cl)ccc2s1)c1cc2ccccc2o1,.,8,1,2199*,.,3
COc1ccc(C2Nc3ccccc3C(=O)N2c2ccccc2)cc1CSc1ccccn1 (stereo not drawn),1840,-9,3,1815,2243*,-4
CC(C)(C)C1CCC(=NOC(=O)c2ccc(F)cc2)CC1 (stereo not drawn),1589,-1,7,1680,1669,-2
N#Cc1c(N)nc(SCC(=O)NC2CCCCC2)c(C#N)c1-c1ccc(Cl)cc1,.,4,2,1518,.,43*
Cc1ccc(S(=O)(=O)NCc2ccc3c(c2)cc(C)n3C)cc1,.,6,2,2007*,.,8
COc1ccc(C(C(=O)NCC2CCCO2)N(C(=O)CNC(=O)c2cccs2)c2ccc(C)cc2)cc1OC (stereo not drawn),2189,-2,5,1515,1866,2
C=CCn1c(=O)c2ccccc2n2c(SCc3nc(N)nc(Nc4ccccc4C)n3)nnc12,.,5,8,1648,.,22*
CCOc1ccccc1Nc1nnc(SCC(=O)Nc2nc(-c3ccc(OC)cc3)cs2)s1,2149,7,7,2038*,1775,6
Cn1cccc1/C=N\NC(=O)Cc1ccc(Br)c2ccccc12,1963,12,1,1676,1729,6
